Results published in PubChem BioAssay AID1259343 (VanderVen Lab, College of Veterinary Medicine, Cornell …, 2017).
Hit rate of the full screen: of about 6,200 compounds, about 2,900 (47%) were called active. No stated cut-off is given here; in the data, active means inhibition above about 50%; inactive means the rest. The set was probably picked from earlier hits. This is one part of the list.

test: Mycobacterium tuberculosis growth inhibition, primary screen (AID 1259343); settings: inhibition: at 10 µM, stronger effect = higher value; outcome: 10 uM

SMILES	inhibition
NS(=O)(=O)c1ccc(N2CCN(c3cccc(Cl)c3)CC2)nc1	52.9% (active)
CCOc1ccc(N2C(=O)C3N=NN(Cc4cc(C(=O)OC)ccc4OC)C3C2=O)cc1 (stereo not given)	-31.4% (inactive)
COc1ccc(F)cc1CN1CCN(c2ncnc3sc4c(c23)CCCC4)CC1	60% (active)
CC1CCc2sc(-c3nn(CN4CCN(c5cnccn5)CC4)c(=S)o3)cc2C1 (stereo not given)	95.3% (active)
CC(=O)Nc1ccc(OCc2ccc(Br)cc2F)cc1	62.5% (active)
CC(C)c1cccc(OCCOc2cccc3cccnc23)c1	58.4% (active)
Cc1nn(S(=O)(=O)c2cccc([N+](=O)[O-])c2)c(C)c1S(=O)(=O)N1CCCC(C)C1 (stereo not given)	-15.4% (inactive)
O=C(c1ccc2c(c1)CCO2)N1CCOC(c2ccc(Cl)c(Cl)c2)C1 (stereo not given)	7.26% (inactive)
CC(NC(=O)c1cncc(Br)c1)c1ccc(Cl)cc1 (stereo not given)	86.8% (active)
CN1CCc2c(sc(NC(=O)c3cccs3)c2-c2nc3ccccc3s2)C1	45.1% (inactive)
N#Cc1cccc(CN2CCN3C(C(=O)NCCCc4ccccc4)=COC3=NC2=O)c1	89.4% (active)
COc1cccc(-n2nnc3c(SCc4cccnc4)ncnc32)c1	74.8% (active)
CN(Cc1ccc2nonc2c1)Cc1nc(-c2ccc3c(c2)OCO3)no1	13.7% (inactive)
Cc1ccccc1CCNC(=O)Cn1c(-c2cccs2)n[nH]c1=S	1.7% (inactive)
CCc1c(C)nc(-n2nc(C)cc2NC(=O)c2cccc(C)c2)[nH]c1=O	101% (active)
Cc1ccc(C)n1-c1ccsc1C(=O)NC1CCCC1	39.9% (inactive)
FC(F)(F)c1cc(-c2ccco2)nc2c1cnn2Cc1cccnc1	37% (inactive)
O=S(=O)(Nc1cnc(Br)cn1)c1cccc(Cl)c1	10.2% (inactive)
O=S(=O)(Nc1nc2c(ccc3ccccc32)s1)c1ccc(Cl)s1	22.8% (inactive)
O=C(NCCc1ccc(Cl)s1)Nc1ccccn1	35.1% (inactive)
Brc1ccc2nc(NCc3ccccn3)nc(-c3ccccc3)c2c1	1.6% (inactive)
O=S(=O)(Nc1ccc(Cl)cc1F)c1ccc(Br)cc1Cl	71% (active)
Cc1ccc(NC(=O)CCC2CCCO2)cc1Cl (stereo not given)	96.2% (active)
c1cc2c(s1)CCN(Cc1nc(-c3ccc4c(c3)OCO4)no1)C2	22.1% (inactive)
Cc1ccc(C(=O)NCC2CCCCC2)c(C2CCN(C(=O)c3ccccc3)CC2)n1	31.2% (inactive)
O=[N+]([O-])c1cnc2ccc3ccccc3c2c1	96.6% (active)
Nc1ccc(Oc2ccc(N)cc2)cc1	-13.3% (inactive)

SMILES	inhibition
O=C(O)CCc1nc2ccccc2oc1=O	67.4% (active)
Cc1ccc(Cn2ncc3c(N4CCC(C)CC4)ncnc32)cc1	25.7% (inactive)
CC(NC(=O)c1ccc([N+](=O)[O-])o1)C1CC2CCC1C2 (stereo not given)	101% (active)
O=[N+]([O-])c1ccc(N2CCCCC2)cc1	48.6% (inactive)
CCOc1ccc(Cn2c(=O)oc3ccccc32)cc1	68.1% (active)
Cc1c(Cc2ccccc2)c(=O)oc2cc(OCC(N)=O)ccc12	62.1% (active)
CCCCN=C1SCC(c2cc(C)n(Cc3ccco3)c2C)=NN1C	44% (inactive)
CC(NCc1ccco1)c1nnc(-c2ccc(F)cc2)o1 (stereo not given)	25.6% (inactive)
Brc1ccccc1-c1nnc(SCc2nnc(-c3ccco3)o2)o1	-32.1% (inactive)
O=[N+]([O-])c1cc(Cl)ccc1Oc1ccc2ccccc2c1	77.2% (active)
O=C(Nc1ccc(-c2ccco2)cc1)C1CCCN(C(=O)CCc2cccs2)C1 (stereo not given)	inactive
N#CC(C#N)=C1C=C2C=C(N3CCCCCC3)CCC2CC1 (stereo not given)	73.5% (active)
Cc1ccc(OCc2cc(C(=O)NCc3cc4ccccc4[nH]3)no2)cc1C	24.7% (inactive)
Cc1ccc(-c2cnn3c(NCCOCCO)cc(C(C)(C)C)nc23)cc1	-3.38% (inactive)
Brc1ccccc1-c1nnc(CSc2nnnn2C2CC2)o1	28.9% (inactive)
CC(C)c1csc(C2CCN(C(=O)CCc3ccsc3)CC2)n1	83.6% (active)
c1ccc(-c2nc(SC(c3ccccc3)c3ccccc3)n[nH]2)cc1	22.5% (inactive)
CCc1cc(=O)[nH]c(-n2nc(C)cc2NC(=O)Cc2ccc(OC)c(OC)c2)n1	48% (inactive)
O=C1NC(=S)SC1=Cc1ccccc1OCc1ccccc1	102% (active)
Oc1cccc(/C=N\Nc2cc(N3CCCC3)nc(N3CCCC3)n2)c1	14% (inactive)
c1ccc(COC2CCCN(Cc3nc(CC4CC4)no3)C2)cc1 (stereo not given)	58.5% (active)
Cc1cc(=O)[nH]c(NN=Cc2c3ccccc3cc3ccccc23)n1	49.1% (inactive)
Clc1ccc2c(Oc3ccc(Br)cc3)ccnc2c1	58% (active)
COc1ccc(C2c3cccn3CCN2C(=O)Nc2cccs2)cc1 (stereo not given)	-1.32% (inactive)
CCNC(=O)NC(=O)CSc1nnc(Nc2ccc(CC)cc2)s1	66.4% (active)
Cc1nn2c(NCCOCCO)cc(C(C)(C)C)nc2c1-c1ccccc1Cl	19.6% (inactive)
CC(Cc1cccnc1)NCc1nc(Cc2ccccc2F)no1 (stereo not given)	33.9% (inactive)

SMILES	inhibition
O=C(NC(=S)Nc1cccc(C(F)(F)F)c1)c1ccc(Br)o1	-5.04% (inactive)
CN(Cc1ccc2nsnc2c1)Cc1nc(COc2ccccc2)no1	65.2% (active)
CN1CCN(C(=O)c2cc(COc3cncc(Cl)c3)on2)CC1c1ccccc1 (stereo not given)	88% (active)
Cc1ccc(C=NNC(=O)NC2CCCCC2)o1	-14.7% (inactive)
COc1ccc(NC(=O)N2CCCC(C(=O)c3cccc(OC(C)C)c3)C2)cc1OC (stereo not given)	19% (inactive)
COc1ccc(NCc2nn(CC(=O)c3ccc(Br)cc3)c3[n+]2CCCCC3)cc1	17.7% (inactive)
Cc1ccccc1N1CCN(C(=O)CCc2nnc(CCCc3ccccc3)o2)CC1	26% (inactive)
CN=c1scc(-c2ccccc2Br)n1N=Cc1cccc(O)c1	28.8% (inactive)
O=c1c(NCCc2ccccc2)nccn1-c1ccccc1	23.1% (inactive)
CCCCCc1nnc(NC(=O)Cc2ccccc2)s1	89.6% (active)
O=C(NCCc1ccco1)c1ccc(C2SCCS2)cc1	77.9% (active)
Cc1cc(=O)[nH]c(-n2nc(C3CC3)cc2NC(=O)c2ccccc2C(F)(F)F)n1	99.9% (active)
CCOc1ccc(NC(=O)c2cncc(Br)c2)cc1F	44.8% (inactive)
Cn1ncc2c(N3CCN(CC(=O)Nc4ccc(Cl)cc4F)CC3)ncnc21	88.8% (active)
Cc1oc2cc(OC(C)C)ccc2c(=O)c1Oc1ccccc1	8.96% (inactive)
CC(OC(=O)c1ccco1)C(=O)Nc1ccc(OC(F)F)c(Cl)c1 (stereo not given)	4.36% (inactive)
CCOc1ccc(NC(=O)c2ccc(Br)s2)cc1	8.86% (inactive)
Cc1ccc(C)c(C=CC(=O)c2ccc(O)cc2)c1	98.6% (active)
CCn1c(=S)[nH]c2scc(-c3cccs3)c2c1=O	98.8% (active)
COc1ccc(-c2cc(C(=O)NCCN3CCCCC3)nc3c(-c4ccccc4)c(C)nn23)cc1	38.1% (inactive)
CC(C)[C@H](CNC(=O)[C@@H](NC(=O)c1cccc(-c2ccccc2)n1)[C@@H](C)O)B(O)O	23.9% (inactive)
C=CCn1c(=S)[nH]c2sc3c(c2c1=O)CCC(C)C3 (stereo not given)	8.34% (inactive)
O=C(NN=CC=Cc1ccccc1)c1cc(C23CC4CC(CC(C4)C2)C3)[nH]n1	11.1% (inactive)
O=c1cc2c(nn1Cc1ccc(Br)cc1F)CCCC2	-5.6% (inactive)
CCCc1sc(C(=O)Nc2nccs2)cc1CC	80.5% (active)
COc1cc(Cc2cnc(N)nc2N)cc(OC)c1OC	98.3% (active)
Cc1ccc(NCCOc2ccccc2F)cc1-n1cnnn1	54.8% (active)

SMILES	inhibition
Fc1ccc(Br)cc1C1Nc2cccc3cccc(c23)N1	14.4% (inactive)
CC(C)(C)OC(=O)Nc1ccc(Nc2cc(-c3ccc(F)c(F)c3)ncn2)cc1	16.4% (inactive)
CC(NCC1(c2ccccc2)CCCC1)c1nnc(-c2ccccc2)o1 (stereo not given)	-0.11% (inactive)
COc1cccc(-c2ccccc2NC(=O)C2CCN(Cc3cccc4cccnc34)CC2)c1	inactive
CCOC(=O)c1ccc(NC(=O)CN2CCOC(C)C2)cc1 (stereo not given)	92% (active)
COc1cc2c(cc1O)C(SC)=NC(C)(C)C2	55.5% (active)
O=C1N(c2ccc(Cl)cc2)C(c2ccc3c(c2)OCO3)C1(F)F (stereo not given)	78.8% (active)
CC(C)(C)c1ccc(C(=O)N2CCC2(C)C(=O)Nc2cccc3c2CCCC3)cc1 (stereo not given)	0.45% (inactive)
CC(CC(=O)Nc1ccccc1-c1nn[nH]n1)CC(C)(C)C (stereo not given)	-15.1% (inactive)
CC(NC(=O)c1cc(C2CC2)on1)c1cc(Cl)ccc1Cl (stereo not given)	56.5% (active)
CCN(CC)c1nc2sc(C(=O)NC3(C)CCCC3)cc2s1	32.9% (inactive)
S=C(NCC1COc2ccccc2O1)NC1CC2CCC1C2 (stereo not given)	-18.9% (inactive)
Clc1ccc(C(Cn2ccnc2)OCc2c(Cl)cccc2Cl)c(Cl)c1 (stereo not given)	-47.1% (inactive)
Brc1ccc(-c2ccc(C=NNC3=NCCCCC3)o2)cc1	92.4% (active)
Clc1cc2c(c(CSc3nnc(-c4ccco4)o3)c1)OCOC2	86.3% (active)
O=S(=O)(Nc1ccc(F)c(F)c1)c1cc(Cl)ccc1Cl	95.3% (active)
CN(Cc1ccc(Br)s1)Cn1ncc2c([nH]c3ccccc32)c1=O	-13.5% (inactive)
CCOC(=O)c1nn(-c2ccc(C(C)C)cc2)c(=O)c2c(N)scc12	101% (active)
O=S(=O)(Oc1ccc2oc3ccccc3c2c1)c1ccc2c(c1)OCCO2	31.3% (inactive)
C[C@@H]1[C@H]2C[C@@H](C[C@H]1NC(=O)c1ccc(Nc3cccc(C(F)(F)F)c3)nc1)C2(C)C	6.48% (inactive)
CCc1nn2c(NCCOC)cc(C)nc2c1-c1ccccc1	32.2% (inactive)
Cc1cccc(CN2CCC(C(=O)Nc3cccc(-c4cccc(F)c4)c3)CC2)n1	76.4% (active)
NC(Cc1ccc(C(F)(F)F)cc1)c1csc(Nc2cc(Oc3ccccc3)ncn2)n1 (stereo not given)	59.6% (active)
OCC#CCSc1nnc(-c2ccccc2Br)o1	99.2% (active)
